Inconclusive results are not listed. Activity calls are given as the source filed them. Calls come from the whole dose curve; as a rule, active = well fitted inhibition curve with a large enough effect; inconclusive = small, poorly fitted or top-dose-only effect; inactive = flat fitted curve, though single readings scatter.
What was measured:
Experiment in all cases: Cytotoxic Profiling of Annotated Libraries Using Quantitative High-Throughput Screening (AID 1296008); note: nearly all actives have a fitted effect of over 60% in size
Details in all cases: Five cell lines viability, CellTiter-Glo ATP luminescence, 48-72 h; max response: stronger effect = lower value
[1] = test system: CRL-7250
Summary of the method: (§1)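 Cytotoxicity was measured as CellTiter-Glo ATP luminescence, read after 10 min at room temperature. Compound treatment of the cells lasted 48 or 72 hr at 37 degrees Celsius in a qHTS format.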

[2] = test system: HEK293
Summary of the method: as §1

[3] = test system: HaCat
Summary of the method: as §1

[4] = test system: KB-3-1
Summary of the method: as §1

[5] = test system: NIH3T3
Summary of the method: as §1
% is set by controls: 0 for no effect and ±100 for the full control effect; potency is the fitted concentration of half-maximal effect.

OC[C@H]1OC(O)C[C@@H](O)[C@H]1O (some centres not stated)
inactive: outcome [1] | outcome [2] | outcome [3] | max response [4] 2.18% | outcome [5]

CN(CC(=O)N(Cc1ccc(C2CCCCC2)cc1)c1ccc(C(=O)O)c(O)c1)S(=O)(=O)c1c(F)c(F)c(F)c(F)c1F
inactive: outcome [1] | outcome [2] | max response [3] -3.31% | outcome [5]

COc1ccnc2[nH]cc(C(=O)C(=O)N3CCN(C(=O)c4ccccc4)C[C@@H]3C)c12
inactive: max response [1] -9.05% | max response [2] -2.26% | max response [3] -2.32% | max response [4] 3.92% | max response [5] -11.5%

CNC(=O)c1cccc(-c2ccc3c(N4CCOC[C@H]4C)nc(N4CCOC[C@H]4C)nc3n2)c1
active: Potency [1] 46.9 nM | Potency [2] 105 nM | Potency [3] 10500 nM | Potency [4] 118 nM | Potency [5] 418 nM

CC(=O)N1CCN(c2ccc(OCc3nn(C)c(C)c3-c3cccc4c(CCCOc5cccc6ccccc56)c(C(=O)O)n(Cc5cccnc5)c34)cc2)CC1
inactive: outcome [1] | max response [2] -15.3% | outcome [3] | outcome [4] | max response [5] -8.89%

O=C(c1ccc(F)cc1)N1CCC[C@H](c2nc(-c3ccc(F)cc3)no2)C1
inactive: max response [1] 3.37% | max response [2] -0.935% | outcome [3] | outcome [5]

CNC(=O)Nc1ccc(-c2nc(N3CC4CCC(C3)O4)c3cnn(C4CCC5(CC4)OCCO5)c3n2)cc1
active: Potency [1] 4.7 nM | Potency [2] 6.6 nM | Potency [5] 52.6 nM
inactive: max response [3] -19.6%

CCN1CCN(C(=O)N[C@H](C(=O)N[C@@H]2C(=O)N3C(C(=O)O)=C(CSc4nnnn4C)CS[C@@H]23)c2ccc(O)cc2)C(=O)C1=O
inactive: max response [1] 2.05% | outcome [2] | max response [3] 2.66% | outcome [4] | max response [5] 3.36%

Source: PubChem BioAssay (NCATS)
